From the supplement of paper PMC10849652
Targets with a hit are over-represented here; the source holds about 7,900 in all. About 0.6% of all pairs of compound and target were hits.

What was measured:
Assay in all cases: log2 fold change, soluble protein after heating vs DMSO (PISA); higher = thermal stabilisation; K562 cells, 10 uM, 30 min; active = over 0.2 and 3.5 SD of the protein, either way, in both replicates (recomputed)
[1] = compound: C1=CC=C(C=C1)[C@H](COC2=CC3=C(C=C2)NC(=O)N3)NC(=O)C4=CC=CN(C4=O)CC5=CC(=C(C=C5)F)F
Procedure, shortened: (§1)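 K562 cells at 2×10^6 cells/mL were exposed to 10 μM compound for 30 min, then aliquots were heated for 3 min across 48°C-58°C, pooled, and extracted in PBS containing 0.5% NP-40 at 4°C. The supernatant after 21,000xg for 90 min was taken as soluble protein and measured by TMTpro 16plex LC-MS/MS with channel sums equalised. Thermal stability is reported relative to control samples, with values from duplicates. Fold changes are given on a log2 scale.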

[2] = compound: CC1=C(SC2=C1C(=N[C@H](C3=NN=C(N32)C)CC(=O)N)C4=CC=C(C=C4)Cl)C
Procedure, shortened: as §1

[3] = compound: CC1=C2C(=CC=C1)N=C(N(C2=O)C3=CC=CC=C3C)CN4C=NC5=C(N=CN=C54)N
Procedure, shortened: as §1

[4] = compound: Cc1sc2c(c1C)C(c1ccc(Cl)cc1)=N[C@@H](CC(=O)OC(C)(C)C)c1nnc(C)n1-2
Procedure, shortened: as §1

[5] = compound: c1ccc([C@@H]2C[C@H]2NC2CCNCC2)cc1
Procedure, shortened: as §1

## EFCAB14 (UniProt O75071)
UniProt O75071, sequence (O75071 whole entry, looked up): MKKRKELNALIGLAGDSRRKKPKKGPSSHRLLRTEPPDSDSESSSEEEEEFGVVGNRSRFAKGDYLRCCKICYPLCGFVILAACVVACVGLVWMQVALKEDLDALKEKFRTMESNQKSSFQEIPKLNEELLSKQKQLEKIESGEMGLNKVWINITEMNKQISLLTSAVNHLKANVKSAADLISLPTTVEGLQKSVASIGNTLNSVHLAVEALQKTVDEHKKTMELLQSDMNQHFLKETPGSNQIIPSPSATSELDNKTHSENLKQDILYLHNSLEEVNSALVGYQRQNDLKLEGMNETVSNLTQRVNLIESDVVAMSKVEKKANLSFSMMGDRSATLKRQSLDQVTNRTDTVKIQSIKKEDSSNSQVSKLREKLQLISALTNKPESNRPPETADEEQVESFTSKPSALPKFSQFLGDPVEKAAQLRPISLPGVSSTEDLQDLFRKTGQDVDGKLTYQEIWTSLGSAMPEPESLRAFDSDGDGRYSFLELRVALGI
[1]
  log2 fold change: 0.045 (inactive)
[2]
  log2 fold change: -0.293 (active)
[3]
  log2 fold change: 0.016 (inactive)
[4]
  log2 fold change: 0.018 (inactive)
[5]
  log2 fold change: 0.321 (inactive)

## FAM118A (UniProt Q9NWS6)
UniProt Q9NWS6, sequence (Q9NWS6 whole entry, looked up): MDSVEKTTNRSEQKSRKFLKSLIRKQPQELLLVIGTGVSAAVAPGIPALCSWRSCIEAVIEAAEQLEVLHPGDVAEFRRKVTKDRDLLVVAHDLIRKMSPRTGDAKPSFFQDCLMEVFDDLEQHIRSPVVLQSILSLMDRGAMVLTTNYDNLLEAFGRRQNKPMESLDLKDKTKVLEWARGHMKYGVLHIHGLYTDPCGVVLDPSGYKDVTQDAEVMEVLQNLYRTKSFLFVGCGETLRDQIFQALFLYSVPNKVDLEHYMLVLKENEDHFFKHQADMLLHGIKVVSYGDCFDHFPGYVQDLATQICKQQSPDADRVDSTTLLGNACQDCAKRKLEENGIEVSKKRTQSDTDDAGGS
[1]
  log2 fold change: -0.079 (inactive)
[2]
  log2 fold change: 0.05 (inactive)
[3]
  log2 fold change: -0.102 (inactive)
[4]
  log2 fold change: -0.021 (inactive)
[5]
  log2 fold change: 0.003 (inactive)

## DBN1 isoform 3 (UniProt Q16643)
UniProt Q16643, sequence (Q16643 whole entry, looked up): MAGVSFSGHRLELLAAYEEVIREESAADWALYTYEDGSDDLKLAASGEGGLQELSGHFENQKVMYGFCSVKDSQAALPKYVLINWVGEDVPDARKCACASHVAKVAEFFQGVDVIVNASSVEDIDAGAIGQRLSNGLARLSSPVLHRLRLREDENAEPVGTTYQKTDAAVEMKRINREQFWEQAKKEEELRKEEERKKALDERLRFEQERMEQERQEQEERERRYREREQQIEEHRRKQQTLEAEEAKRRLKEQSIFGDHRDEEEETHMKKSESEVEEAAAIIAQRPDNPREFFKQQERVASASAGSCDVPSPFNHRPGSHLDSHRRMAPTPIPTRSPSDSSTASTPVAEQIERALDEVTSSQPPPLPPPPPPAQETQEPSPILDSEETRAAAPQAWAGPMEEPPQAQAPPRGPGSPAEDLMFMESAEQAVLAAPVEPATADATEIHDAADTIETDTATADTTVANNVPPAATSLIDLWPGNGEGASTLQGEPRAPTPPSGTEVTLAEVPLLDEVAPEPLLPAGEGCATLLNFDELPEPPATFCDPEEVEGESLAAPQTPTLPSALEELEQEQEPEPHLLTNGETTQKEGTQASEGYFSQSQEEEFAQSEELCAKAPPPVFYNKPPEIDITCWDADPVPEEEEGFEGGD
[1]
  log2 fold change: 0.049 (inactive)
[2]
  log2 fold change: 0.019 (inactive)
[3]
  log2 fold change: -0.027 (inactive)
[4]
  log2 fold change: 0.044 (inactive)
[5]
  log2 fold change: 0.004 (inactive)

## FAF2 (UniProt Q96CS3)
[1]
  log2 fold change: 0.002 (inactive)
[2]
  log2 fold change: 0.025 (inactive)
[3]
  log2 fold change: 0.067 (inactive)
[4]
  log2 fold change: -0.012 (inactive)
[5]
  log2 fold change: -0.017 (inactive)

## DHCR7 (UniProt Q9UBM7)
[1]
  log2 fold change: -0.061 (inactive)
[2]
  log2 fold change: 0 (inactive)
[3]
  log2 fold change: 0.093 (inactive)
[4]
  log2 fold change: -0.186 (inactive)
[5]
  log2 fold change: 1.06 (active)

## DYRK1A isoform 2 (UniProt Q13627)
[1]
  log2 fold change: -0.062 (inactive)
[2]
  log2 fold change: 0.059 (inactive)
[3]
  log2 fold change: 0.085 (inactive)
[4]
  log2 fold change: 0.026 (inactive)
[5]
  log2 fold change: 0.011 (inactive)

## FAM160A2 isoform 2 (UniProt Q8N612)
[1]
  log2 fold change: -0.027 (inactive)
[2]
  log2 fold change: -0.054 (inactive)
[3]
  log2 fold change: 0.343 (inactive)
[4]
  log2 fold change: 0.148 (inactive)
[5]
  log2 fold change: -0.344 (inactive)

## CTU1 (UniProt Q7Z7A3)
[1]
  log2 fold change: -0.061 (inactive)
[2]
  log2 fold change: 0.025 (inactive)
[3]
  log2 fold change: 0.052 (inactive)
[4]
  log2 fold change: -0.006 (inactive)
[5]
  log2 fold change: -0.051 (inactive)

## FAM83D (UniProt Q9H4H8)
UniProt Q9H4H8, sequence (Q9H4H8 whole entry, looked up): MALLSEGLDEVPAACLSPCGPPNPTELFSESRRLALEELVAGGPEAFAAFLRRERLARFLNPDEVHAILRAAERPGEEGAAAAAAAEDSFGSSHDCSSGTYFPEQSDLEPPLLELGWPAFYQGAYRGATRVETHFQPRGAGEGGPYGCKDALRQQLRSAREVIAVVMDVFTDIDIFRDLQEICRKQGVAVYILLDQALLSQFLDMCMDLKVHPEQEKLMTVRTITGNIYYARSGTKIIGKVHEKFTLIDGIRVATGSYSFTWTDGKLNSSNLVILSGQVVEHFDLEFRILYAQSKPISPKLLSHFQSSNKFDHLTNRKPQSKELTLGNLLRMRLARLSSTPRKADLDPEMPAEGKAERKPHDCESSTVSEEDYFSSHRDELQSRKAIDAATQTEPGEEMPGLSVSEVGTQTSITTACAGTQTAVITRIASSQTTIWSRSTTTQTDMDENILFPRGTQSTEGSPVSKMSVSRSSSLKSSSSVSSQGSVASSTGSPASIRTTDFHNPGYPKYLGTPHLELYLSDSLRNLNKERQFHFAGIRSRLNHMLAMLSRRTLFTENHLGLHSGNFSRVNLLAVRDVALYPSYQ
[1]
  log2 fold change: -0.068 (inactive)
[2]
  log2 fold change: 0.027 (inactive)
[3]
  log2 fold change: 0 (inactive)
[4]
  log2 fold change: 0.045 (inactive)
[5]
  log2 fold change: 0.06 (inactive)

## DNAJB1 (UniProt P25685)
[1]
  log2 fold change: -0.019 (inactive)
[2]
  log2 fold change: 0.015 (inactive)
[3]
  log2 fold change: 0.066 (inactive)
[4]
  log2 fold change: -0.003 (inactive)
[5]
  log2 fold change: -0.026 (inactive)

## ERCC6 (UniProt Q03468)
[1]
  log2 fold change: 0.013 (inactive)
[2]
  log2 fold change: -0.025 (inactive)
[3]
  log2 fold change: -0.018 (inactive)
[4]
  log2 fold change: -0.008 (inactive)
[5]
  log2 fold change: 0.151 (inactive)

## FAM118B (UniProt Q9BPY3)
[1]
  log2 fold change: -0.276 (inactive)
[2]
  log2 fold change: -0.01 (inactive)
[3]
  log2 fold change: 0.208 (inactive)
[4]
  log2 fold change: -0.019 (inactive)
[5]
  log2 fold change: -0.009 (inactive)

## CYFIP1 (UniProt Q7L576)
[1]
  log2 fold change: 0.009 (inactive)
[2]
  log2 fold change: 0.005 (inactive)
[3]
  log2 fold change: -0.009 (inactive)
[4]
  log2 fold change: -0.005 (inactive)
[5]
  log2 fold change: -0.029 (inactive)

## CTSL (UniProt P07711)
[1]
  log2 fold change: -0.017 (inactive)
[2]
  log2 fold change: -0.07 (inactive)
[3]
  log2 fold change: 0.015 (inactive)
[4]
  log2 fold change: 0.031 (inactive)
[5]
  log2 fold change: 0.104 (inactive)

## EEA1 (UniProt Q15075)
[1]
  log2 fold change: 0.022 (inactive)
[2]
  log2 fold change: -0.015 (inactive)
[3]
  log2 fold change: 0.011 (inactive)
[4]
  log2 fold change: 0.021 (inactive)
[5]
  log2 fold change: 0.038 (inactive)

## DCTPP1 (UniProt Q9H773)
UniProt Q9H773, sequence (Q9H773 whole entry, looked up): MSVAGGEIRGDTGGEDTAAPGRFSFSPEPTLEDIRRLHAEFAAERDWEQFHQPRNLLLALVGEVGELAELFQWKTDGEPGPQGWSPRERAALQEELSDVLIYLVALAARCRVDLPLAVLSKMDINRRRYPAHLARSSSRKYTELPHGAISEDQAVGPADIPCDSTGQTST
[1]
  log2 fold change: 0.022 (inactive)
[2]
  log2 fold change: 0.029 (inactive)
[3]
  log2 fold change: -0.015 (inactive)
[4]
  log2 fold change: -0.043 (inactive)
[5]
  log2 fold change: 0.009 (inactive)

## EDC3 (UniProt Q96F86)
UniProt Q96F86, sequence (Q96F86 whole entry, looked up): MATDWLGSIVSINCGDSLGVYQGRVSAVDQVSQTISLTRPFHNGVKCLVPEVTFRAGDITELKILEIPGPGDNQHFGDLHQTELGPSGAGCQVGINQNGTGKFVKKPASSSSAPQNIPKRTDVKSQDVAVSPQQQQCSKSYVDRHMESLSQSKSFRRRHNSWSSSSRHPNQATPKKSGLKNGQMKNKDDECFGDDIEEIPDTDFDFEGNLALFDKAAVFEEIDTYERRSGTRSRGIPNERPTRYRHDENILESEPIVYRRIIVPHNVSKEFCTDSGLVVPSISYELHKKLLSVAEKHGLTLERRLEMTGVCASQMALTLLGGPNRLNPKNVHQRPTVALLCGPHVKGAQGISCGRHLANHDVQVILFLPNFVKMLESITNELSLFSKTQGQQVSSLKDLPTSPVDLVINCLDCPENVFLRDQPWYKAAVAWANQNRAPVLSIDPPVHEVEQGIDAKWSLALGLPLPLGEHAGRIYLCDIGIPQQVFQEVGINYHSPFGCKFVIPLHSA
[1]
  log2 fold change: -0.198 (inactive)
[2]
  log2 fold change: 0.12 (inactive)
[3]
  log2 fold change: 0.019 (inactive)
[4]
  log2 fold change: 0.063 (inactive)
[5]
  log2 fold change: 0.026 (inactive)

## EGR1 (UniProt P18146)
[1]
  log2 fold change: 0.034 (inactive)
[2]
  log2 fold change: 0.241 (inactive)
[3]
  log2 fold change: -0.097 (inactive)
[4]
  log2 fold change: 0.705 (inactive)
[5]
  log2 fold change: 0.07 (inactive)

## CTSV (UniProt O60911)
[1]
  log2 fold change: -0.02 (inactive)
[2]
  log2 fold change: -0.087 (inactive)
[3]
  log2 fold change: 0.021 (inactive)
[4]
  log2 fold change: -0.065 (inactive)
[5]
  log2 fold change: 0.005 (inactive)

## DOLPP1 (UniProt Q86YN1)
[1]
  log2 fold change: -0.028 (inactive)
[2]
  log2 fold change: 0.02 (inactive)
[3]
  log2 fold change: -0.107 (inactive)
[4]
  log2 fold change: 0.062 (inactive)
[5]
  log2 fold change: 0.153 (inactive)

## DHX40 (UniProt Q8IX18)
[1]
  log2 fold change: 0.026 (inactive)
[2]
  log2 fold change: 0.101 (inactive)
[3]
  log2 fold change: 0.072 (inactive)
[4]
  log2 fold change: 0.093 (inactive)
[5]
  log2 fold change: -0.022 (inactive)

## DHRS3 (UniProt O75911)
[1]
  log2 fold change: 0.007 (inactive)
[2]
  log2 fold change: 0.068 (inactive)
[3]
  log2 fold change: 0.057 (inactive)
[4]
  log2 fold change: 0.017 (inactive)
[5]
  log2 fold change: -0.024 (inactive)

## EIF4E2 (UniProt O60573)
[1]
  log2 fold change: -0.043 (inactive)
[2]
  log2 fold change: -0.01 (inactive)
[3]
  log2 fold change: -0.007 (inactive)
[4]
  log2 fold change: -0.06 (inactive)
[5]
  log2 fold change: 0.055 (inactive)

## EDEM2 (UniProt Q9BV94)
[1]
  log2 fold change: 0.194 (inactive)
[2]
  log2 fold change: 0.042 (inactive)
[3]
  log2 fold change: 0.013 (inactive)
[4]
  log2 fold change: -0.046 (inactive)
[5]
  log2 fold change: 0.012 (inactive)

## EXOC4 (UniProt Q96A65)
[1]
  log2 fold change: -0.05 (inactive)
[2]
  log2 fold change: 0.052 (inactive)
[3]
  log2 fold change: 0.015 (inactive)
[4]
  log2 fold change: 0.081 (inactive)
[5]
  log2 fold change: -0.049 (inactive)

## DNAJB12 (UniProt Q9NXW2)
UniProt Q9NXW2, sequence (Q9NXW2 whole entry, looked up): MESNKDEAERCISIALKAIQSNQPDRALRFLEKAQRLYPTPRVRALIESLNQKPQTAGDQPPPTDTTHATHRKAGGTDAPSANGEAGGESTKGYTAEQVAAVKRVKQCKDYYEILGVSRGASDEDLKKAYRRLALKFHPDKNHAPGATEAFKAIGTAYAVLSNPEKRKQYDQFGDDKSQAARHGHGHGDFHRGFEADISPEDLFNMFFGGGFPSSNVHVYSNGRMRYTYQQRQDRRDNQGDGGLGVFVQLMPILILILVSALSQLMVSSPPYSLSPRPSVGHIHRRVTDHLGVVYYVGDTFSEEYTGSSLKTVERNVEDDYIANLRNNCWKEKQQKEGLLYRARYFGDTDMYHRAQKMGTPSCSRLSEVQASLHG
[1]
  log2 fold change: -0.044 (inactive)
[2]
  log2 fold change: 0.027 (inactive)
[3]
  log2 fold change: 0.081 (inactive)
[4]
  log2 fold change: -0.011 (inactive)
[5]
  log2 fold change: 0.011 (inactive)

## CUTA isoform 2 (UniProt O60888)
[1]
  log2 fold change: 0.099 (inactive)
[2]
  log2 fold change: 0.116 (inactive)
[3]
  log2 fold change: -0.289 (inactive)
[4]
  log2 fold change: -0.123 (inactive)
[5]
  log2 fold change: 0.015 (inactive)

## ESS2 (UniProt Q96DF8)
UniProt Q96DF8, sequence (Q96DF8 whole entry, looked up): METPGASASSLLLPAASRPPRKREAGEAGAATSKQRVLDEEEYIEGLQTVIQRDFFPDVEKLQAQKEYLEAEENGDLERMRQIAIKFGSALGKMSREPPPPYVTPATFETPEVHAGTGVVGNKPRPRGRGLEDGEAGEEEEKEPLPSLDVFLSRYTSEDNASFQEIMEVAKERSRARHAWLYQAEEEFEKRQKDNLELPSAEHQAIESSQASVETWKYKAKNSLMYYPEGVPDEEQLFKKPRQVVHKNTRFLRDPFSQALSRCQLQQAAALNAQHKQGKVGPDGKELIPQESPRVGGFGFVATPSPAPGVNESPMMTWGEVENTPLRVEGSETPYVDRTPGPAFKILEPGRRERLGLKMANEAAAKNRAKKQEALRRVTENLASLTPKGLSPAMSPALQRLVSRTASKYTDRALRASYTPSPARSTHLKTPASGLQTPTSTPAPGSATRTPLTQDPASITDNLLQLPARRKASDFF
[1]
  log2 fold change: 0.04 (inactive)
[2]
  log2 fold change: -0.06 (inactive)
[3]
  log2 fold change: -0.096 (inactive)
[4]
  log2 fold change: 0.018 (inactive)
[5]
  log2 fold change: 0.075 (inactive)

## FAM3A (UniProt P98173)
UniProt P98173, sequence (P98173 whole entry, looked up): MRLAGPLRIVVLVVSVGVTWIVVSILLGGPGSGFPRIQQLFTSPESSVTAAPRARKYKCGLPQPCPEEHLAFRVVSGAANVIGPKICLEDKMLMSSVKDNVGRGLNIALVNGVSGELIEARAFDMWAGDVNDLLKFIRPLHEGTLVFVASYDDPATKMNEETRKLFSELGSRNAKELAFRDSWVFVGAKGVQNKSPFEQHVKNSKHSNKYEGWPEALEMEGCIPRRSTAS
[1]
  log2 fold change: -0.01 (inactive)
[2]
  log2 fold change: -0.001 (inactive)
[3]
  log2 fold change: 0.038 (inactive)
[4]
  log2 fold change: -0.051 (inactive)
[5]
  log2 fold change: -0.014 (inactive)

## DCAF10 (UniProt Q5QP82)
UniProt Q5QP82, sequence (Q5QP82 whole entry, looked up): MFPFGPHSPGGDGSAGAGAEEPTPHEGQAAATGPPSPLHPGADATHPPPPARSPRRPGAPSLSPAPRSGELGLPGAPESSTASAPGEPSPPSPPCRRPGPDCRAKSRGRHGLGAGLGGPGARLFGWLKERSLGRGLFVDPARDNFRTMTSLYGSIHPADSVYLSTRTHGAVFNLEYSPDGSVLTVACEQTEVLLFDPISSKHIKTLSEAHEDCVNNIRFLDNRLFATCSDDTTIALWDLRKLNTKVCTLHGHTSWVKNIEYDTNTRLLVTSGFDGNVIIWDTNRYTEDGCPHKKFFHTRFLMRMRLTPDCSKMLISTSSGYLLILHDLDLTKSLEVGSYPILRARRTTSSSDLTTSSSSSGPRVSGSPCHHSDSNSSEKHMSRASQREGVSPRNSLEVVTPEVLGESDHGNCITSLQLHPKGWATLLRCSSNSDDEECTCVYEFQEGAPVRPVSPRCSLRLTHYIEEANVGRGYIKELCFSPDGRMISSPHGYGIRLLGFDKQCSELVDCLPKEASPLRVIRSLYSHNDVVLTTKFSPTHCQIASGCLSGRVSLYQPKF
[1]
  log2 fold change: 0.015 (inactive)
[2]
  log2 fold change: -0.018 (inactive)
[3]
  log2 fold change: 0.056 (inactive)
[4]
  log2 fold change: 0.013 (inactive)
[5]
  log2 fold change: -0.011 (inactive)

## DTWD1 (UniProt Q8N5C7)
[1]
  log2 fold change: -0.051 (inactive)
[2]
  log2 fold change: -0.011 (inactive)
[3]
  log2 fold change: 0.152 (inactive)
[4]
  log2 fold change: -0.056 (inactive)
[5]
  log2 fold change: 0.07 (inactive)

## DBT (UniProt P11182)
[1]
  log2 fold change: -0.003 (inactive)
[2]
  log2 fold change: -0.004 (inactive)
[3]
  log2 fold change: 0.012 (inactive)
[4]
  log2 fold change: 0.062 (inactive)
[5]
  log2 fold change: 0.007 (inactive)

## FAM122A (UniProt Q96E09)
[1]
  log2 fold change: 0.008 (inactive)
[2]
  log2 fold change: -0.055 (inactive)
[3]
  log2 fold change: -0.022 (inactive)
[4]
  log2 fold change: 0.158 (inactive)
[5]
  log2 fold change: 0.083 (inactive)

## EXOC8 (UniProt Q8IYI6)
[1]
  log2 fold change: -0.004 (inactive)
[2]
  log2 fold change: 0.029 (inactive)
[3]
  log2 fold change: 0.03 (inactive)
[4]
  log2 fold change: 0.006 (inactive)
[5]
  log2 fold change: -0.051 (inactive)

## DUS3L (UniProt Q96G46)
[1]
  log2 fold change: 0.073 (inactive)
[2]
  log2 fold change: 0.04 (inactive)
[3]
  log2 fold change: -0.057 (inactive)
[4]
  log2 fold change: -0.007 (inactive)
[5]
  log2 fold change: 0.007 (inactive)

## DHRS1 (UniProt Q96LJ7)
[1]
  log2 fold change: 0.241 (inactive)
[2]
  log2 fold change: 0.015 (inactive)
[3]
  log2 fold change: 0.216 (inactive)
[4]
  log2 fold change: 0.321 (inactive)
[5]
  log2 fold change: 0.013 (inactive)

## EHBP1L1 (UniProt Q8N3D4)
[1]
  log2 fold change: -0.016 (inactive)
[2]
  log2 fold change: 0.065 (inactive)
[3]
  log2 fold change: 0.052 (inactive)
[4]
  log2 fold change: -0.022 (inactive)
[5]
  log2 fold change: -0.051 (inactive)

## DHPS (UniProt P49366)
[1]
  log2 fold change: -0.014 (inactive)
[2]
  log2 fold change: 0.013 (inactive)
[3]
  log2 fold change: -0.014 (inactive)
[4]
  log2 fold change: 0.013 (inactive)
[5]
  log2 fold change: 0.081 (inactive)

## CYBA (UniProt P13498)
UniProt P13498, sequence (P13498 whole entry, looked up): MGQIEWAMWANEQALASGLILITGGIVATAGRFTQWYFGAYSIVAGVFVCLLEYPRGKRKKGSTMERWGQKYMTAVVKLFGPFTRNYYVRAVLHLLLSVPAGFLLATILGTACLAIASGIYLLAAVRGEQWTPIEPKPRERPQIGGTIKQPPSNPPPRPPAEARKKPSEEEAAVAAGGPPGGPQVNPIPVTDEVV
[1]
  log2 fold change: 0.007 (inactive)
[2]
  log2 fold change: 0.034 (inactive)
[3]
  log2 fold change: -0.013 (inactive)
[4]
  log2 fold change: 0.027 (inactive)
[5]
  log2 fold change: 0.031 (inactive)

## DHRS7B (UniProt Q6IAN0)
UniProt Q6IAN0, sequence (Q6IAN0 whole entry, looked up): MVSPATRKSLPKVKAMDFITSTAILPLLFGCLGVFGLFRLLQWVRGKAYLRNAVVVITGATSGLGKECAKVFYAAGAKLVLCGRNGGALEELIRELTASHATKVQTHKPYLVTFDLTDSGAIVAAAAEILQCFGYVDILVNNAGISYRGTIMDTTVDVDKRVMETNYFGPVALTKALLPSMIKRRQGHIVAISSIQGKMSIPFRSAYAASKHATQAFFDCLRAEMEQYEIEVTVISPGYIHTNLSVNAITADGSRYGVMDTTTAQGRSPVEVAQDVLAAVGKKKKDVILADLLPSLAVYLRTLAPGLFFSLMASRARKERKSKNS
[1]
  log2 fold change: 0.054 (inactive)
[2]
  log2 fold change: 0.032 (inactive)
[3]
  log2 fold change: -0.001 (inactive)
[4]
  log2 fold change: -0.018 (inactive)
[5]
  log2 fold change: -0.013 (inactive)
